High-throughput results as filed in PubChem BioAssay.
This is one part of a sample in which hits are shown more often than they occur.
Dicer inh: inhibitors of Dicer pre-microRNA processing, primary screen, biochemical, cat-ELCCA, chemiluminescence. AID 1347074, 2019. Endoribonuclease Dicer (Homo sapiens), Q9UPY3. z-score at 25 µM. actives 6% (n = 47,000). cat-ELCCA pre-miR-21 Dicer processing; stronger effect = higher value; in the data active means z-score above about 3, passing the limit was not always enough;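 further: plate controls were vehicle for no effect and no enzyme for full effect; higher signal means more uncleaved substrate so more Dicer inhibition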
* hit, by the source's call.

Screening COc1ccc(OC)c(C2C(C#N)=C(C)NC3=C2C(=O)CC(c2ccc(Cl)cc2)C3)c1 (stereo not drawn) returned Dicer inh 0.49.
`COc1ccc(C2=Nc3ccccc3SC(c3cccc(O)c3)C2)c(O)c1` (stereo not drawn) gave Dicer inh -0.77.
Screening O=C(Nc1ccccn1)c1cccc(C(=O)Nc2ccccn2)n1 returned Dicer inh 3.55*.
For CN(C(=O)c1ccccc1)C(=O)N(C)C(=O)c1ccccc1 the results were Dicer inh -1.42.
`CC(C)Cc1ccc(C(C)C(=O)O/N=C(\N)c2ccc(C(F)(F)F)cc2)cc1` (stereo not drawn) gave Dicer inh 3.19*.
Screening Cc1ccc(S(=O)(=O)NC(=O)NCC(OC(=O)NS(=O)(=O)c2ccc(C)cc2)c2ccccc2)cc1 (stereo not drawn) returned Dicer inh 1.48.
`CCOC(=O)c1cnc(NC(=O)CSc2nnc3sc4ccccc4n23)s1` gave Dicer inh 4.26*.
For Cc1ccc(-c2cc3nccc(-c4cc(C)ccc4O)n3n2)cc1 the results were Dicer inh -2.04.
Screening Cc1cc2oc3c(c(=O)c2cc1C)C(c1ccccc1F)N(CCCN1CCOCC1)C3=O (stereo not drawn) returned Dicer inh -0.51.
`c1ccc(Cn2c(NCc3cccs3)nc3ccccc32)cc1` gave Dicer inh 3.01*.
Screening OC1CCCc2c1[nH]c1ccc(OCc3ccccc3)cc21 (stereo not drawn) returned Dicer inh 1.63.
For COC(=O)C1=C(C)NC2=C(C(=O)CC(C)(C)C2)C1c1cccc(Cl)c1 (stereo not drawn) the results were Dicer inh -0.94.
Screening O=C1CC(c2ccco2)CC2=C1C(c1ccccc1)n1nc(C(F)(F)F)nc1N2 (stereo not drawn) returned Dicer inh 0.25.
Screening N=c1scc(-c2ccc(Cl)cc2)n1-c1cc(Cl)c(Cl)cc1Cl returned Dicer inh 0.98.
CSc1nc(/C=N\c2nc(C)cc(C)n2)c(O)n1Cc1cccc(Cl)c1 was read as Dicer inh 6.26.
Screening C#Cc1cccc(NC(=O)c2ccccc2)c1 returned Dicer inh -0.48.
`COC(=O)c1ccc(C2Nc3ccc(C)cc3-c3cc(C)nn32)cc1` (stereo not drawn) gave Dicer inh -0.59.
Screening CCOC(=O)c1sc(SCc2ccccc2)c2c1CC(c1ccc(OC)cc1)C/C2=N\O (stereo not drawn) returned Dicer inh -1.25.
`COC(=O)C1=C(C)NC2=C(C(=O)CC(C)(C)C2)C1c1ccc(OCc2ccccc2)c(OC)c1` (stereo not drawn) gave Dicer inh -0.7.
Screening Cc1cc2nc(-c3cccc(N)c3)oc2cc1C returned Dicer inh 0.66.
CCOC(=O)/C(C#N)=C/c1ccc(N(C)C)cc1Cl was read as Dicer inh 0.39.
For Cc1cccc2[nH]c(-c3ccc(N)cc3)nc12 the results were Dicer inh 6.82*.
Screening C#CCN1C(=O)C(O)(CC(=O)c2cc(C)ccc2C)c2ccccc21 (stereo not drawn) returned Dicer inh 1.08.
`Cc1noc(C)c1S(=O)(=O)N1CCC(C(N)=O)(N2CCCCC2)CC1` gave Dicer inh -0.36.
`CN(C)Cc1coc2ccccc2c1=O` gave Dicer inh -0.56.
Screening CC(=O)Nc1ccc(S(=O)(=O)Oc2ccccc2N2CCCCC2)cc1 returned Dicer inh -0.23.
Screening O=C1CC(c2cccc(Cl)c2)Cc2nc(N3CCc4ccccc43)ncc21 (stereo not drawn) returned Dicer inh -0.39.
`Cc1nn(-c2ccccc2)nc1CNS(=O)(=O)c1cn(C)c(C)n1` gave Dicer inh 1.44.
Screening O=C1NN=C(c2cccs2)CC1c1ccccc1 (stereo not drawn) returned Dicer inh -0.71.
`Cc1nc(-c2ccc(S(=O)(=O)N3CCCN(c4nc(-c5ccccc5)ns4)CC3)s2)cs1` gave Dicer inh 0.24.
For Oc1ccc2ccccc2c1CN1CCc2ccccc2C1 the results were Dicer inh 3.61*.
`CCCOc1ccc(N2C(=O)CC(SCCN)C2=O)cc1` (stereo not drawn) gave Dicer inh -0.11.
Screening CN(C)CCCNC(=O)C(=O)Nc1ccccc1Oc1ccc(Cl)cc1Cl returned Dicer inh 0.16.
Screening CS(=O)(=NS(=O)(=O)c1cc(Cl)ccc1Cl)c1ccc(Cl)cc1 (stereo not drawn) returned Dicer inh 4.06*.
Screening COC(=O)C1=C(C)NC2=C(C(=O)CCC2)C1c1ccc(C(=O)OC)cc1 (stereo not drawn) returned Dicer inh -0.18.
CC(C)(C)OC(=O)NCCNC(=O)C1CCN(c2nccc(C(F)(F)F)n2)CC1 was read as Dicer inh -1.01.
Nc1ccc2nc(-c3ccc(O)cc3)sc2c1 was read as Dicer inh 3.54*.
`COC1=C(OC)C2(C=CC1=O)CC(C)(C)N=C2SC` (stereo not drawn) gave Dicer inh 1.08.
For CC(=N/NCCC#N)/C(=N\OC(=O)c1ccc([N+](=O)[O-])cc1)C(=O)Nc1ccccc1 the results were Dicer inh -1.61.
For CC(C)(C)c1ccc(-c2[nH]nc(NS(=O)(=O)c3ccccc3)c2Br)cc1 the results were Dicer inh -4.57.
Screening O=C(O)CN1C(=O)Nc2ccc(Br)cc2C1c1ccccc1 (stereo not drawn) returned Dicer inh -0.49.
Screening CCOC(=O)c1nn(-c2ccccc2)c2nc(Nc3ccc(Cl)cc3)cc(=O)n12 returned Dicer inh 0.66.
`COC(=O)c1scc(S(C)(=O)=O)c1N=CN(C)C` gave Dicer inh -0.08.
For Cc1[nH]c2ccccc2c1C(=O)CSc1nccn1C the results were Dicer inh -0.74.
`Cn1c(=O)c2c(nc(N3CCCCCC3)n2Cc2ccccc2Cl)n(C)c1=O` gave Dicer inh -0.58.
Screening Cc1cc2oc(-c3ccccc3C(=O)O)cc(=O)c2cc1C returned Dicer inh -0.1.
For O=C(Cc1ccc(Cl)cc1)c1ccc(O)cc1 the results were Dicer inh 0.6.
For CCSCCOC(=O)C1=C(C)NC2=C(C(=O)CC(c3ccc(OC)cc3)C2)C1c1ccc(F)cc1 (stereo not drawn) the results were Dicer inh 1.7.
Screening Oc1c(Cl)cc(Cl)c2cccnc12 returned Dicer inh 3.06*.
Screening Cn1c(=O)n(CC(=O)O)c(=O)c2c1nc1n2CCCN1c1cccc(Cl)c1 returned Dicer inh 1.48.
Screening O=C(CSc1nc(-c2ccco2)cc(C(F)(F)F)n1)NCc1ccco1 returned Dicer inh -0.76.
For COc1ccc(Cl)cc1N1C(=O)CC(C)(C)CC1=O the results were Dicer inh -0.68.
Screening O=C(Cn1cnc([N+](=O)[O-])n1)OCCCc1ccccc1 returned Dicer inh 3.54*.
Screening COc1ccc(C2CC(=O)C3=C(C2)NC(C)=C(C(=O)OC(C)C)C3c2ccccc2OC)cc1OC (stereo not drawn) returned Dicer inh 1.03.
`S=c1[nH]nc(CSc2nc(-c3ccccc3)cn2-c2ccccc2)n1-c1ccccc1` gave Dicer inh 0.02.
For CCCN1C(=O)C2(/C(=C(/O)c3ccc(OC)cc3)C(=O)C(=O)N2CCCN(C)C)c2ccccc21 (stereo not drawn) the results were Dicer inh 1.33.
CC(N)=O was read as Dicer inh 4.06*.
Cc1ccc(OCC(=O)O)c([N+](=O)[O-])n1 was read as Dicer inh -0.59.
For COC(=O)/C(=C\N(C)C)Sc1cc(C)c(Cl)cc1C the results were Dicer inh -0.82.
